Assays:
Experiment in all cases: PBM binding z-score (relative to random genomic background probes); higher = stronger binding; sequences stand for … in GC…GCGATTGACAGCGTAGAATGAAGG
[1] = test system: FXR:RXRa (NR concentration 270 nM, RXRa partner concentration 90 nM)
Method in brief: (§1)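 Binding buffer was PBS pH 7.4 with 2% milk, 0.02% Triton X-100, 1 mM DTT, 0.2 mg/mL BSA and 0.4 mg/ml salmon testes DNA. In it, ligand-free nuclear receptor dimers were incubated 1 h on custom Agilent 4×180K protein-binding microarrays carrying double-stranded probes. Antibodies against each partner (one per run) detected binding, and z-scores were calculated against random background probes after regression normalization of scanned fluorescence.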

[2] = test system: LXRa:RXRa (NR concentration 270 nM, RXRa partner concentration 90 nM)
Method in brief: as §1

[3] = test system: LXRa homodimer (NR concentration 270 nM)
Method in brief: as §1

[4] = test system: LXRb:RXRa (NR concentration 270 nM, RXRa partner concentration 90 nM)
Method in brief: as §1

[5] = test system: LXRb homodimer (NR concentration 270 nM)
Method in brief: as §1

[6] = test system: PPARa:RXRa (NR concentration 270 nM, RXRa partner concentration 90 nM)
Method in brief: as §1

[7] = test system: PPARg:RXRa (NR concentration 180 nM, RXRa partner concentration 90 nM)
Method in brief: as §1

[8] = test system: PPARg:RXRa 270nM:90nM, anti-RXR (NR concentration 270 nM, RXRa partner concentration 90 nM)
Method in brief: as §1

[9] = test system: PPARg:RXRa 30nM:10nM, anti-RXR (NR concentration 30 nM, RXRa partner concentration 10 nM)
Method in brief: as §1

[10] = test system: PPARg:RXRa 90nM:30nM, anti-RXR (NR concentration 90 nM, RXRa partner concentration 30 nM)
Method in brief: as §1

GGAAAGAGGGCAAAGTTGATAGCATCTGTCGACG
PBM binding z-score [1]: 2.04
PBM binding z-score [2]: 1.94
PBM binding z-score [3]: 0.254
PBM binding z-score [4]: 1.64
PBM binding z-score [5]: 0.832
PBM binding z-score [6]: 4.24
PBM binding z-score [7]: 6.06
PBM binding z-score [8]: 6.9
PBM binding z-score [9]: 5.92
PBM binding z-score [10]: 7.29

TCTCGGAGGACATGAAAGGTCAGAGCTCGACATC
PBM binding z-score [1]: 2.65
PBM binding z-score [2]: 3.67
PBM binding z-score [3]: 2.92
PBM binding z-score [4]: 3.09
PBM binding z-score [5]: -0.221
PBM binding z-score [6]: 3.34
PBM binding z-score [7]: 1
PBM binding z-score [8]: 2.68
PBM binding z-score [9]: 2.8
PBM binding z-score [10]: 2.61

TAGCCTAGGTCATGAGGGCCAGTATAGTGTCGGC
PBM binding z-score [1]: 3.91
PBM binding z-score [2]: 3.07
PBM binding z-score [3]: 0.189
PBM binding z-score [4]: 1.73
PBM binding z-score [5]: -0.262
PBM binding z-score [6]: 3.69
PBM binding z-score [7]: 2.94
PBM binding z-score [8]: 2.69
PBM binding z-score [9]: 0.483
PBM binding z-score [10]: 1.94

ATCTCTAGGGAACCAAGTTCAGTGAATGCCGAAC
PBM binding z-score [1]: -0.221
PBM binding z-score [2]: 0.011
PBM binding z-score [3]: 0.471
PBM binding z-score [4]: 0.284
PBM binding z-score [5]: 0.239
PBM binding z-score [6]: 0.00792
PBM binding z-score [7]: -0.0553
PBM binding z-score [8]: 0.046
PBM binding z-score [9]: 0.00419
PBM binding z-score [10]: 0.0789

TCATATAGGTAAATGCTAGGTGACAGTCCGATCT
PBM binding z-score [1]: 0.752
PBM binding z-score [2]: 0.626
PBM binding z-score [3]: -0.0198
PBM binding z-score [4]: 0.519
PBM binding z-score [5]: -0.279
PBM binding z-score [6]: 1.12
PBM binding z-score [7]: 0.994
PBM binding z-score [8]: 2.02
PBM binding z-score [9]: 3.61
PBM binding z-score [10]: 2.54

CAGCCTAGGTCAGGGCCAGTATGGGAGGAACGTT
PBM binding z-score [1]: 1.41
PBM binding z-score [2]: 0.705
PBM binding z-score [3]: -0.724
PBM binding z-score [4]: 0.176
PBM binding z-score [5]: -1.05
PBM binding z-score [6]: 2.06
PBM binding z-score [7]: 0.648
PBM binding z-score [8]: 0.825
PBM binding z-score [9]: -0.673
PBM binding z-score [10]: 0.0186

ATCTCTAGGTAACAAGTGCAGTGAAAGAGAGGAC
PBM binding z-score [1]: 0.0619
PBM binding z-score [2]: 0.181
PBM binding z-score [3]: -0.0829
PBM binding z-score [4]: -0.182
PBM binding z-score [5]: 0.699
PBM binding z-score [6]: 0.43
PBM binding z-score [7]: 1.07
PBM binding z-score [8]: 1.38
PBM binding z-score [9]: 0.591
PBM binding z-score [10]: 1.05

TCTTGTAGATCAAAGGTTATGAAAGCCGAAGCCT
PBM binding z-score [1]: 1.67
PBM binding z-score [2]: 2.16
PBM binding z-score [3]: 0.00882
PBM binding z-score [4]: 2.21
PBM binding z-score [5]: 0.156
PBM binding z-score [6]: 4.58
PBM binding z-score [7]: 7.9
PBM binding z-score [8]: 7.7
PBM binding z-score [9]: 7.23
PBM binding z-score [10]: 8.56

CCGAGTAGGTTGTGGGGCATTCAGGCAACGGTGA
PBM binding z-score [1]: -0.145
PBM binding z-score [2]: -0.118
PBM binding z-score [3]: 0.0165
PBM binding z-score [4]: 0.178
PBM binding z-score [5]: -0.163
PBM binding z-score [6]: 0.496
PBM binding z-score [7]: 0.169
PBM binding z-score [8]: 1.61
PBM binding z-score [9]: -0.549
PBM binding z-score [10]: 0.776

ACAATGAGGTTATTAAGATCAGGGAATTGCGGTC
PBM binding z-score [1]: 1.54
PBM binding z-score [2]: 1.7
PBM binding z-score [3]: 0.283
PBM binding z-score [4]: 1.26
PBM binding z-score [5]: 0.952
PBM binding z-score [6]: 2.42
PBM binding z-score [7]: 1.45
PBM binding z-score [8]: 1.7
PBM binding z-score [9]: 0.622
PBM binding z-score [10]: 1.3

TCTTGTAGATCAAAGATTAAGAAAGCCGAAGCCT
PBM binding z-score [1]: 0.277
PBM binding z-score [2]: 0.499
PBM binding z-score [3]: -0.302
PBM binding z-score [4]: 0.245
PBM binding z-score [5]: -0.0264
PBM binding z-score [6]: 1.12
PBM binding z-score [7]: 1.55
PBM binding z-score [8]: 3.63
PBM binding z-score [9]: 3.56
PBM binding z-score [10]: 3.75

TTACCAAGGTGAGCTTAGGTCGTTGATCCAACTC
PBM binding z-score [1]: 0.558
PBM binding z-score [2]: 0.409
PBM binding z-score [3]: -0.684
PBM binding z-score [4]: 0.122
PBM binding z-score [5]: -1.23
PBM binding z-score [6]: 1.05
PBM binding z-score [7]: -0.0698
PBM binding z-score [8]: 0.725
PBM binding z-score [9]: -0.0893
PBM binding z-score [10]: 0.244

TTTCCAAGGTGAAGGTCGTTGATCCCTCTGTAGA
PBM binding z-score [1]: 2.77
PBM binding z-score [2]: 2.31
PBM binding z-score [3]: 0.296
PBM binding z-score [4]: 1.8
PBM binding z-score [5]: -0.21
PBM binding z-score [6]: 2.81
PBM binding z-score [7]: 2.68
PBM binding z-score [8]: 3.7
PBM binding z-score [9]: 1.88
PBM binding z-score [10]: 3.35

TCTAGTTGGTCACGAAGGTCACACACGACGGGTA
PBM binding z-score [1]: 2.82
PBM binding z-score [2]: 3.04
PBM binding z-score [3]: 1.75
PBM binding z-score [4]: 3.17
PBM binding z-score [5]: 0.769
PBM binding z-score [6]: 3.71
PBM binding z-score [7]: 3.45
PBM binding z-score [8]: 4.6
PBM binding z-score [9]: 3.66
PBM binding z-score [10]: 4.25

TGAATGAGATTAAAGATCAGGGAACGTGGCGTCG
PBM binding z-score [1]: -0.229
PBM binding z-score [2]: -0.065
PBM binding z-score [3]: -0.329
PBM binding z-score [4]: -0.322
PBM binding z-score [5]: -0.389
PBM binding z-score [6]: 0.409
PBM binding z-score [7]: 1.02
PBM binding z-score [8]: 2.19
PBM binding z-score [9]: 1.3
PBM binding z-score [10]: 1.91

CTGACTGGGGCAGAAAGGTTACCATACCATCCGG
PBM binding z-score [1]: 0.933
PBM binding z-score [2]: 1.01
PBM binding z-score [3]: 0.207
PBM binding z-score [4]: 1.5
PBM binding z-score [5]: -0.293
PBM binding z-score [6]: 2.65
PBM binding z-score [7]: 2.32
PBM binding z-score [8]: 3
PBM binding z-score [9]: 1.18
PBM binding z-score [10]: 2.35

AGTCAAGGTTCACTAGGTAACGTAAGATTCAGCT
PBM binding z-score [1]: 3.03
PBM binding z-score [2]: 3.03
PBM binding z-score [3]: 0.713
PBM binding z-score [4]: 1.93
PBM binding z-score [5]: 0.445
PBM binding z-score [6]: 3.59
PBM binding z-score [7]: 4.38
PBM binding z-score [8]: 4.46
PBM binding z-score [9]: 1.58
PBM binding z-score [10]: 3.65

CGGACTGGGGCAGAAAGGTTACCATACCATCCGG
PBM binding z-score [1]: 0.574
PBM binding z-score [2]: 0.739
PBM binding z-score [3]: -0.05
PBM binding z-score [4]: 1.25
PBM binding z-score [5]: -0.31
PBM binding z-score [6]: 2.7
PBM binding z-score [7]: 2.62
PBM binding z-score [8]: 3.46
PBM binding z-score [9]: 1.89
PBM binding z-score [10]: 2.62

ACTAGCTGGTCAGCTGAGGTCACACACAATTCGG
PBM binding z-score [1]: 3.62
PBM binding z-score [2]: 3.57
PBM binding z-score [3]: 2.15
PBM binding z-score [4]: 3.21
PBM binding z-score [5]: -0.0797
PBM binding z-score [6]: 3.58
PBM binding z-score [7]: 1.76
PBM binding z-score [8]: 2.01
PBM binding z-score [9]: 0.341
PBM binding z-score [10]: 0.958

TCTCGGAGGAGACGAAGGTCAGAGCTTTCCAGAG
PBM binding z-score [1]: 0.255
PBM binding z-score [2]: 0.507
PBM binding z-score [3]: -0.124
PBM binding z-score [4]: 0.569
PBM binding z-score [5]: -1.39
PBM binding z-score [6]: 1.62
PBM binding z-score [7]: -0.069
PBM binding z-score [8]: 1.26
PBM binding z-score [9]: 1.84
PBM binding z-score [10]: 1.51

ACAGACACGTGAGTGAAGGTAACTCAGCTGGACG
PBM binding z-score [1]: -0.234
PBM binding z-score [2]: -0.154
PBM binding z-score [3]: -0.292
PBM binding z-score [4]: -0.456
PBM binding z-score [5]: -0.355
PBM binding z-score [6]: -0.342
PBM binding z-score [7]: 0.663
PBM binding z-score [8]: -0.357
PBM binding z-score [9]: -0.193
PBM binding z-score [10]: -0.63

GCGACTGGGGCATCAGCGGGTTACCATAACTTAA
PBM binding z-score [1]: -0.361
PBM binding z-score [2]: -0.573
PBM binding z-score [3]: -0.505
PBM binding z-score [4]: 0.433
PBM binding z-score [5]: -0.992
PBM binding z-score [6]: 1.11
PBM binding z-score [7]: 0.815
PBM binding z-score [8]: 0.669
PBM binding z-score [9]: -0.383
PBM binding z-score [10]: 0.237

TCTAATAGTTGATTAGGGCAACCGAAACAGCGGA
PBM binding z-score [1]: -0.0644
PBM binding z-score [2]: 0.461
PBM binding z-score [3]: -0.078
PBM binding z-score [4]: 0.136
PBM binding z-score [5]: -0.225
PBM binding z-score [6]: 1.23
PBM binding z-score [7]: 0.375
PBM binding z-score [8]: 1.85
PBM binding z-score [9]: 3.3
PBM binding z-score [10]: 2.53

GTAACGAGGGCAAAGTTGATAGCATCTGTCGACG
PBM binding z-score [1]: 1.48
PBM binding z-score [2]: 1.29
PBM binding z-score [3]: -0.238
PBM binding z-score [4]: 1.17
PBM binding z-score [5]: 0.169
PBM binding z-score [6]: 4.2
PBM binding z-score [7]: 7.58
PBM binding z-score [8]: 7.24
PBM binding z-score [9]: 6.77
PBM binding z-score [10]: 7.65

Reference: the supplement of paper PMC6555819
